Data as given in PubChem BioAssay (NCATS).
Values joined by “and” are separate entries in the source; they are usually repeats but may differ in a detail not shown here. Equal entries are not always repeated. Results filed as inconclusive are left out. Active and inactive are the calls of the source. Unless noted, calls follow the shape of the dose curve; as a rule, active = well fitted curve in the direction sought with a large enough effect; inconclusive = small, poorly fitted or top-dose-only effect, or another doubt; inactive = no such curve, though single readings can be large; an effect the other way counts as inactive or inconclusive.

How the values were obtained:
[1] = qHTS profiling for inhibitors of Plasmodium falciparum proliferation (AID 504749); also: nearly all actives have a fitted effect of over 60% in size; also: potency is read from the fitted curve at half-maximal effect;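 as to activity, negative = inhibition: 0% = DMSO vehicle and full inhibition = artemisinin control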; details: P. falciparum in erythrocytes, SYBR Green DNA, 72 h, at 28.7 µM (top of the series)
Summary of the method: (§1)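 Three-day growth assay of blood-stage parasites in erythrocytes (0.3% parasitemia, 2.5% hematocrit) at 37 C, 5% CO2, quantified by SYBR Green DNA staining after overnight detergent lysis.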

[2] = tested on: 3D7; test: as above; details: P. falciparum in erythrocytes, SYBR Green DNA, 72 h; series mostly up to 28.7 µM
Summary of the method: as §1

[3] = tested on: 7G8; test: as above; details: P. falciparum in erythrocytes, SYBR Green DNA, 72 h; series mostly up to 28.7 µM
Summary of the method: as §1

[4] = tested on: AA1029; test: as above; details: P. falciparum in erythrocytes, SYBR Green DNA, 72 h; series mostly up to 28.7 µM
Summary of the method: as §1

[5] = tested on: AS120; test: as above; details: P. falciparum in erythrocytes, SYBR Green DNA, 72 h; series mostly up to 28.7 µM
Summary of the method: as §1

[6] = tested on: ATS189; test: as above; details: P. falciparum in erythrocytes, SYBR Green DNA, 72 h; series mostly up to 28.7 µM
Summary of the method: as §1

[7] = tested on: ATS95; test: as above; details: P. falciparum in erythrocytes, SYBR Green DNA, 72 h; series mostly up to 28.7 µM
Summary of the method: as §1

[8] = tested on: C2A; test: as above; details: P. falciparum in erythrocytes, SYBR Green DNA, 72 h; series mostly up to 28.7 µM
Summary of the method: as §1

[9] = tested on: CP185; test: as above; details: P. falciparum in erythrocytes, SYBR Green DNA, 72 h; series mostly up to 28.7 µM
Summary of the method: as §1

[10] = tested on: CP191; test: as above; details: P. falciparum in erythrocytes, SYBR Green DNA, 72 h; series mostly up to 28.7 µM
Summary of the method: as §1

[11] = tested on: CP192; test: as above; details: P. falciparum in erythrocytes, SYBR Green DNA, 72 h; series mostly up to 28.7 µM
Summary of the method: as §1

[12] = tested on: CP194; test: as above; details: P. falciparum in erythrocytes, SYBR Green DNA, 72 h; series mostly up to 28.7 µM
Summary of the method: as §1

[13] = tested on: CP201; test: as above; details: P. falciparum in erythrocytes, SYBR Green DNA, 72 h; series mostly up to 28.7 µM
Summary of the method: as §1

[14] = tested on: CP203; test: as above; details: P. falciparum in erythrocytes, SYBR Green DNA, 72 h; series mostly up to 28.7 µM
Summary of the method: as §1

[15] = tested on: CP211; test: as above; details: P. falciparum in erythrocytes, SYBR Green DNA, 72 h; series mostly up to 28.7 µM
Summary of the method: as §1

[16] = qHTS drug screen for cell cycle checkpoint inhibitors in PARPi-resistant BRCA-mutant ovarian cancer cell lines. (AID 1963452; calls by dose curve); details: PEO1/OlaR viability, CellTiter-Glo luminescence, 96 h, stronger effect = lower value
Summary of the method: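 PEO1, PEO4 and PEO1/OlaR ovarian cancer cells, 600 per well, exposed 96 h at 37C to a dilution series. Viability read by CellTiter-Glo luminescence, normalized to DMSO and empty wells; activity summarized as Z-AUC.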

[17] = Dual reporter qHTS for agonist of Pregnane X Receptor (hPXR) against the NCATS DSHEA and TCM libraries: Fluorescence readout (AID 1920058); details: PXR dual reporter cells; series mostly up to 40 µM; also: 0% is about no effect
Summary of the method: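 Measures viability of the PXR reporter HepG2 line by protease-substrate fluorescence (405/540 nm), taken 1 h after CellTiter-Fluor addition. Substances are tested as concentration series over a ~24 h exposure, with rifampicin as agonist control.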

[18] = target: Nuclear receptor subfamily 1 group I member 2 (Homo sapiens) (UniProt O75469); test: Dual reporter qHTS for agonist of Pregnane X Receptor (hPXR) against the NCATS DSHEA and TCM libraries: Luminescence readout (AID 1920059); details: hPXR dual reporter cells, luciferase luminescence agonist; series mostly up to 40 µM; also: 0% is about no effect
Chain of Nuclear receptor subfamily 1 group I member 2 (Homo sapiens) (O75469 whole entry, looked up): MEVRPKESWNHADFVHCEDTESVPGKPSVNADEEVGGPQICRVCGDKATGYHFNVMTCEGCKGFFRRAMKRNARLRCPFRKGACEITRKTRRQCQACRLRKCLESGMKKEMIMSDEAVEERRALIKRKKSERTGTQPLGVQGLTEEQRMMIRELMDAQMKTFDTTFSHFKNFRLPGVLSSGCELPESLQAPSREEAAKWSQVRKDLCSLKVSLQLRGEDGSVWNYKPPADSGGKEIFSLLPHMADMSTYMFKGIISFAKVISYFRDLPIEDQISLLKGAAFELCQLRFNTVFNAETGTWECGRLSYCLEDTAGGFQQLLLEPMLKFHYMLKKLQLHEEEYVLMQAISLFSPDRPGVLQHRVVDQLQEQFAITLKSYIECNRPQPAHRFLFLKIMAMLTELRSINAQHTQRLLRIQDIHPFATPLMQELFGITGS
Summary of the method: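 Luminescent PXR reporter read (ONE-Glo) after a CellTiter-Fluor viability read, following 24 h, 37C treatment of HepG2 cells stably carrying hPXR-Luc.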

[19] = Dual reporter qHTS for antagonist of Pregnane X Receptor (hPXR) against the NCATS DSHEA and TCM libraries: Fluorescence Readout (AID 1920061); details: PXR dual reporter cells, antagonist mode; series mostly up to 40 µM; also: 0% is about no effect
Summary of the method: (§2)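 HepG2 hPXR-Luc, 2000 cells/well, charcoal-stripped FBS medium; 5 h attach; RIF 2 uM final; 24 h 37C/5% CO2; CellTiter-Fluor 1 h, fluor 405/540; ONE-Glo 30 min RT, lum.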

[20] = target: Nuclear receptor subfamily 1 group I member 2 (Homo sapiens) (UniProt O75469); test: Dual reporter qHTS for antagonist of Pregnane X Receptor (hPXR) against the NCATS DSHEA and TCM libraries: Luminescence Readout (AID 1920060); details: hPXR dual reporter cells, luciferase luminescence, antagonist mode; series mostly up to 40 µM;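 also: HepG2 cells carrying hPXR luciferase reporter stimulated with rifampicin at 2 µM; 0% is about no effect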
Summary of the method: as §2

[21] = measured here: PEO1 parental Z-AUC

[O]=[Cr](=[O])([OH])[O][Cr](=[O])(=[O])[OH]
inactive: activity, negative = inhibition ([1]; parasite line A) -8.13% and -2.73% | activity, negative = inhibition ([1]; parasite line B) -2.72% and -3.46% | Potency [2] | Potency [3] | Potency [4] | Potency [5] | Potency [6] | Potency [7] | Potency [8] | Potency [9] | Potency [10] | Potency [11] | Potency [12] | Potency [13] | Potency [14] | Potency [15]

C[C@H]1CC[C@@H]2[C@@H](C)[C@H]3[C@H](C[C@H]4[C@@H]5CC=C6CC(O[C@@H]7O[C@H](CO)[C@H](O)[C@H](O[C@@H]8O[C@H](CO)[C@@H](O)[C@H](O)[C@H]8O)[C@H]7O[C@H]7O[C@@H](C)[C@H](O)[C@@H](O)[C@H]7O)CC[C@]6(C)[C@H]5CC[C@]34C)N2C1 (some centres undefined)
inactive: activity, negative = inhibition ([1]; parasite line A) -2.66% | activity, negative = inhibition ([1]; parasite line B) 12% | Potency [2] | Potency [3] | Potency [4] | Potency [5] | Potency [6] | Potency [7] | Potency [8] | Potency [9] | Potency [10] | Potency [11] | Potency [12] | Potency [13] | Potency [14] | Potency [15]

N#CC1(N2CCCCC2)CCCCC1
inactive: activity, negative = inhibition ([1]; parasite line A) 7.09% | activity, negative = inhibition ([1]; parasite line B) 1.5% | Potency [2] | Potency [3] | Potency [4] | Potency [5] | Potency [6] | Potency [7] | Potency [8] | Potency [9] | Potency [10] | Potency [11] | Potency [12] | Potency [13] | Potency [14] | Potency [15]

C=C[C@H]1CN2CC[C@H]1C[C@@H]2[C@@H](O)c1ccnc2ccccc12
inactive: Z-AUC [16] 1.32
0.858: Z-AUC [16, 21]
1.06: Z-AUC ([16]; measured here: PEO4 Z-AUC)

COc1ccc2c3c1O[C@H]1C(=O)CC[C@H]4[C@@H](C2)N(C)CC[C@]314
inactive: activity, negative = inhibition ([1]; parasite line A) 0.497% | activity, negative = inhibition ([1]; parasite line B) -7.39% | Potency [2] | Potency [3] | Potency [4] | Potency [5] | Potency [6] | Potency [7] | Potency [8] | Potency [9] | Potency [10] | Potency [11] | Potency [12] | Potency [13] | Potency [14] | Potency [15]

CCC1C(C)=NN=C(c2ccc(OC)c(OC)c2)c2cc(OC)c(OC)cc21 (centres undefined)
inactive: activity, negative = inhibition ([1]; parasite line A) 12.9% | activity, negative = inhibition ([1]; parasite line B) 13.3% | Potency [2] | Potency [4] | Potency [5] | Potency [6] | Potency [7] | Potency [8] | Potency [9] | Potency [10] | Potency [11] | Potency [12] | Potency [13] | Potency [14]
active: Potency [3] 14.1 µM

CNC(C)C(O)c1ccc(O)cc1 (centres undefined)
inactive: outcome [17] | outcome [18] | outcome [19] | activity, negative = inhibition ([1]; parasite line A) 5.26% | activity, negative = inhibition ([1]; parasite line B) -1.7% | Potency [2] | Potency [3] | Potency [4] | Potency [5] | Potency [6] | Potency [7] | Potency [8] | Potency [9] | Potency [10] | Potency [11] | Potency [12] | Potency [13] | Potency [14] | Potency [15]

COC1=CC(=O)O[C@@H](/C=C/c2ccccc2)C1
inactive: outcome [17] | outcome [18] | outcome [20] | outcome [19]

O=C/C=C/c1ccccc1
inactive: outcome [17] | outcome [18] | outcome [20] | outcome [19] | activity, negative = inhibition ([1]; parasite line A) 8.58% | activity, negative = inhibition ([1]; parasite line B) -11% | Potency [2] | Potency [3] | Potency [4] | Potency [5] | Potency [6] | Potency [7] | Potency [8] | Potency [9] | Potency [10] | Potency [11] | Potency [12] | Potency [13] | Potency [14] | Potency [15]

S=C=S
inactive: activity, negative = inhibition ([1]; parasite line A) 2.86% | activity, negative = inhibition ([1]; parasite line B) 20.2% | Potency [2] | Potency [3] | Potency [4] | Potency [5] | Potency [6] | Potency [7] | Potency [8] | Potency [9] | Potency [10] | Potency [11] | Potency [12] | Potency [13] | Potency [14] | Potency [15]

CC1=C2C[C@H]3[C@@H](CC=C4C[C@@H](O)CC[C@@]43C)[C@@H]2CC[C@]12O[C@@H]1C[C@H](C)CN[C@H]1[C@H]2C
-0.348: Z-AUC [16, 21]
-0.0838: Z-AUC ([16]; measured here: PEO4 Z-AUC)
inactive: Z-AUC [16] -0.41

C[N+]1(C)C2CCC1CC(OC(=O)c1c[nH]c3ccccc13)C2 (centres undefined)
inactive: activity, negative = inhibition ([1]; parasite line A) 3.31% | activity, negative = inhibition ([1]; parasite line B) 10.8% | Potency [2] | Potency [3] | Potency [4] | Potency [5] | Potency [6] | Potency [7] | Potency [8] | Potency [9] | Potency [10] | Potency [11] | Potency [12] | Potency [13] | Potency [14] | Potency [15]

O=C(NCNC(=O)NC1C(=O)NC(=O)N1CO)NC1C(=O)NC(=O)N1CO (centres undefined)
inactive: activity, negative = inhibition ([1]; parasite line A) 15.1% | activity, negative = inhibition ([1]; parasite line B) 8.84% | Potency [2] | Potency [3] | Potency [4] | Potency [5] | Potency [6] | Potency [7] | Potency [8] | Potency [9] | Potency [10] | Potency [11] | Potency [12] | Potency [13] | Potency [14] | Potency [15]

C#CC(C)(O)CC (centres undefined)
inactive: activity, negative = inhibition ([1]; parasite line A) 3.88% | activity, negative = inhibition ([1]; parasite line B) -6.77% | Potency [2] | Potency [3] | Potency [4] | Potency [5] | Potency [6] | Potency [7] | Potency [8] | Potency [9] | Potency [10] | Potency [11] | Potency [12] | Potency [13] | Potency [14] | Potency [15]

O=C1CCCCC1CN1CCCCC1 (centres undefined)
inactive: activity, negative = inhibition ([1]; parasite line A) 6.14% | activity, negative = inhibition ([1]; parasite line B) 5.73% | Potency [2] | Potency [3] | Potency [4] | Potency [5] | Potency [6] | Potency [7] | Potency [8] | Potency [9] | Potency [10] | Potency [11] | Potency [12] | Potency [13] | Potency [14] | Potency [15]

CCC1(CC)C(=O)NC(=O)N(C)C1=O
inactive: activity, negative = inhibition ([1]; parasite line A) 7.69% | activity, negative = inhibition ([1]; parasite line B) -5% | Potency [2] | Potency [3] | Potency [4] | Potency [5] | Potency [6] | Potency [7] | Potency [8] | Potency [9] | Potency [10] | Potency [11] | Potency [12] | Potency [13] | Potency [14] | Potency [15]
